The source of these data is PubChem BioAssay AID1347426 (Functional Genomics Laboratory (NCATS/FGL), 2020).

Out of some 31,000 sequences screened, about 1,400 (4.5%) were called active. The sample as a whole holds a higher share of actives than the screen did. Unmarked numbers belong to inactive results.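 Rule for the calls: active = median seed-adjusted z-score above 1 or below -1; inactive = the rest.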

The nature of this experiment: Novel Modifiers of Survival Motor Neuron (SMN) Protein: Gene Identification via Genome-wide siRNA Screen.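 Note: luminescence tracks full-length SMN protein made from the SMN2 reporter.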 The following applies: HEK293T SMN2-luciferase reporter, siRNA knockdown, 72 h; actives lie on both sides. The essentials:
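Each of three siRNAs per gene is reverse-transfected (1 pmol) into reporter HEK293T cells whose luciferase output tracks SMN protein level. After 72 h culture, ONE-Glo luminescence is control-normalized, log10-transformed and MAD-standardized; Common Seed Analysis deprioritizes seed-driven hits.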
(A reporter such as luciferase makes a cellular process visible.)
For the sequence GCUGAGAUUUUCAAUAAGATT against NR1H4, the median seed-adjusted z-score is -0.056.
The figure for GUCUAGAUGAUCACAAGUATT against PSMD1 is -1.61 (active).
To GCAGUAGAAGUAUCCGGGATT against THSD4 belongs 0.0657; to GAACUGUCCGAAUCUAAUUTT against CNTNAP1, 0.176; to CUACUGUCCUGAUGUAUCATT against MYF5, -0.786.
The figure for CGAGUACUGUCUCAAGGUATT against TTC9B is -0.272.
As for ACAAUACCCUCAGACUGAATT against NMUR1, the median seed-adjusted z-score is -0.265.
As to GAUCCAAGCUAAUAUGAGATT against TGM5, the median seed-adjusted z-score was 0.0181.
On to GAUGCGAUUUGAUGAGAUATT against EPS15L1, for which the median seed-adjusted z-score is -0.0511.
GAUUCGCAGUUUAGAUGUUTT against PRKAA2: the median seed-adjusted z-score is -0.194.
For the sequence GCCUCACAUUUUCUAAUGATT against RRM2, the median seed-adjusted z-score is -3.84 (active).
As to GCAUUGUCGUUGCAAUCGATT against CLCA1, the median seed-adjusted z-score is 0.015.
The figure for GCAGUUAGAUGUCAGGACATT against PPIA is 0.0169.
In the case of CCAGUGGAGUGGUAUCUAUTT against RBBP5, the median seed-adjusted z-score was 0.169.
For the sequence GGUUGAUGCAGACAACAAATT against LGTN, the median seed-adjusted z-score is 0.491.
To GCAUCUCUAUUGUAGCCCUTT against GHRHR belongs 0; to GGAUAUGGUUAAUAGGAGATT against SMC6, 0.227.
GGAGAUCUGCUACUAAACATT against PSMD6: the median seed-adjusted z-score was -1.03 (active).
For CUCUUUGACCGGUUGCUCATT against EGLN2, the median seed-adjusted z-score is -0.349.
AUAGUUGACUAUUCUGAAATT against CCL18: the median seed-adjusted z-score is 0.169.
For the sequence GGCUUGACCUUUUUCGUCUTT against DYNC2H1, the median seed-adjusted z-score was -0.613.
As for GACUGUAUCCAAACGAAUUTT against SLITRK2, the median seed-adjusted z-score was -0.246.
To AAAUUCCCGUCAUUGAAAATT against SNRPA1 belongs -2.71 (active); to GGAAACUCGUCGUUCAAUATT against IL13RA1, 0.269.
With GGUUCUUGGGUGAAGGACATT against CHGB, the median seed-adjusted z-score was -1.29 (active).
In the case of GGCUACAACGUGACCAAGATT against FZD4, the median seed-adjusted z-score was 0.0695.
On to GCAGAAAUGACACCAAUAATT against NMB, for which the median seed-adjusted z-score is 0.746.
As for CUGUCCAUCUGGGUCGUGATT against SLC30A2, the median seed-adjusted z-score was -0.402.
The figure for CAGCUAUAAUCGUUUAUGATT against RAB22A is 0.321.
GCACGAGCCUUUCUCCAGUTT against RNASE7: the median seed-adjusted z-score is 1.07 (active).
Consider GUAACAACAAAUACUCAUATT against KCTD10, for which the median seed-adjusted z-score was -0.506.
GUCCGGUGUUUGAACCUGATT against ABHD2: the median seed-adjusted z-score was -1.21 (active).
Turning to CACAACAUCUUGUAAGACUTT against GNG13, the median seed-adjusted z-score is -0.516.
GGUUGGUGAUGUCAAGUAUTT against CDKL2: the median seed-adjusted z-score was -0.293.
As to GGAUCAAGACGUGAACGAUTT against CPSF6, the median seed-adjusted z-score is -2.38 (active).
For the sequence GAGUUGAAAAUGACAAUGATT against CLSTN1, the median seed-adjusted z-score was 0.0811.
For GGUCUAGCCUUACACCUCATT against RAB3GAP2, the median seed-adjusted z-score is 0.0583.
For the sequence GAGACCCUCUGGUUAUAGATT against FKBP11, the median seed-adjusted z-score was -0.085.
With CCUCGUCGAUCGUGCAUCUTT against ADRA2C, the median seed-adjusted z-score is 0.
To AAUCACAACUCCUAAAAGATT against POLR2J3 belongs -5.42 (active).
The figure for CGUGUCCUGUCUGAACCAATT against ESCO2 is 0; for GCUGGACCGUAAAAUUGAATT against PSMC4 it is -0.361.
Regarding GCCUUAAGGUCAAGGUCUATT against UNC5B, the median seed-adjusted z-score is -0.0207.
As to UCACUGUGCUACAUCAUCATT against MYL7, the median seed-adjusted z-score was -1.21 (active).
Take CACUCAGACGGGACGUUCATT against SCT: the median seed-adjusted z-score was -0.454.
To CUUUGUCUAUGUCACCAUUTT against IMP5 belongs 0.559.
With CCAAAUUCCGCUCUCAUGATT against SFRS9, the median seed-adjusted z-score is -0.144.
In the case of GCUGGUGACUGAGUUUUCATT against NOB1, the median seed-adjusted z-score was -0.0844.
Regarding GCAGAAAGGUGUAACAUAATT against DDI2, the median seed-adjusted z-score is 1.27 (active).
As to GCGAAUCCAGGAUCAAGAATT against TRIP4, the median seed-adjusted z-score is -0.0385.
With GGAUCGACCCAACCUAUGUTT against XYLT2, the median seed-adjusted z-score was 0.148.
In the case of GGACUGAGCUUCUCAAUGUTT against FOLR1, the median seed-adjusted z-score was -1.31 (active).
The figure for CGAUGUUGGUUAUGAGAGATT against ACTR3 is -0.7.
Turning to CGCUCUCUUCACUUACGAATT against MYO10, the median seed-adjusted z-score was 0.8.
As for CAGAAGACCUGGUGCCCUATT against SPI1, the median seed-adjusted z-score was 0.384.
Consider CAAGUGCGAUAUCACCUUATT against IL4, for which the median seed-adjusted z-score was -0.192.
In the case of CAGUGCUGUUAGAAUAAAATT against ZNHIT1, the median seed-adjusted z-score was -0.497.
In the case of GCUCCACACUGAUGAAUCATT against ZNF250, the median seed-adjusted z-score was -0.00985.
The figure for CCAUCGUACCUGUUACCAATT against KRIT1 is -0.447; for AGAACUCACCUCCUGAUUATT against YY1 it is 1.94 (active).
With CGUGUAUUCUUUCACUAAUTT against MFSD1, the median seed-adjusted z-score was -0.0833.
To GAUGGGUAAAUGUACAUAUTT against KCNIP4 belongs -0.401.
As for GCAUAUCUUCUAACUUGCATT against EVI1, the median seed-adjusted z-score was 0.
For the sequence GGGUGUAAUUCAUAAGGGUTT against PSMD1, the median seed-adjusted z-score is -1.61 (active).
The figure for UGGACACCGUCACCAUGAATT against GPR78 is 0.607; for GGGUGAUCUUGAUACUGCATT against TOP2B it is 0.225.
Regarding GACCGACUCAGAUAUCAUUTT against SNRPA, the median seed-adjusted z-score was -2.09 (active).
To GCUUCUACCCGGACGAAGATT against MYCN belongs 0.00242; to GGGUAUCACCUCACGCUUATT against ABCA12, 0.0759.
